# Measurements as given in PMC7862700, “An all-to-all approach to the identification of sequence-specific readers for epigenetic DNA modifications on cytosine”.
# Tests used:
# Experiment in all cases: DAPPL (digital affinity profiling via proximity ligation, sequencing); 10 mM Tris-HCl pH 7.5, 50 mM NaCl, 1 mM DTT, 4% glycerol, room temperature, 30 min; GST-TFs on glutathione beads, 16-mer random dsDNA library, 0.1% formaldehyde crosslink after washing; high values mean tight binding
# FLI1 = target: T1, FLI1 (Homo sapiens, UniProt Q01543 1-452); conditions: protein: recombinant; tags: N-terminal GST; dsDNA, one strand shown
# T1 sequence: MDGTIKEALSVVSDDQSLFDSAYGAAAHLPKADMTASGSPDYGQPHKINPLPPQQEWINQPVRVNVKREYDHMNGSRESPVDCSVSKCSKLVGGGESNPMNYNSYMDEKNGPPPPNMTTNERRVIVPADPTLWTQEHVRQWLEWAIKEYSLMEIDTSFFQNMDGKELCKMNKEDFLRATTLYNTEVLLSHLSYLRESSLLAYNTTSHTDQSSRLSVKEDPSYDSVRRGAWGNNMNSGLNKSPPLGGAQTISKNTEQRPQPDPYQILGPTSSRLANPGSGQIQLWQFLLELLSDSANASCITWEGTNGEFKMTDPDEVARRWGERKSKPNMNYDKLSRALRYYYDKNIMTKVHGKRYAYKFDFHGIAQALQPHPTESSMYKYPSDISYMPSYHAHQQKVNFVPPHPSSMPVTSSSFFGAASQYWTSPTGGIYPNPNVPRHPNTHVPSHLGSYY
# Summary of the method: (§1)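 Beads coated with glutathione captured GST-fused human transcription factors that had been expressed in yeast, and the factors were then given DNA barcodes and pooled with a tag-only sample. The pools were incubated with 200 nmole of a random double-stranded 16-mer DNA library in Tris/NaCl/DTT/glycerol buffer for 30 min at room temperature, washed, crosslinked with 0.1% formaldehyde and proximity-ligated with BsaI/T4 ligase at 37 °C for 1 h. PCR amplification and Illumina NextSeq500 sequencing came last. Binding signal is each hexamer's read frequency for a factor divided by its frequency for the tag-only sample.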
# ELK1 = target: T2, ELK1 (Homo sapiens, UniProt P19419 1-428); conditions: protein: recombinant; tags: N-terminal GST; dsDNA, one strand shown
# T2 sequence: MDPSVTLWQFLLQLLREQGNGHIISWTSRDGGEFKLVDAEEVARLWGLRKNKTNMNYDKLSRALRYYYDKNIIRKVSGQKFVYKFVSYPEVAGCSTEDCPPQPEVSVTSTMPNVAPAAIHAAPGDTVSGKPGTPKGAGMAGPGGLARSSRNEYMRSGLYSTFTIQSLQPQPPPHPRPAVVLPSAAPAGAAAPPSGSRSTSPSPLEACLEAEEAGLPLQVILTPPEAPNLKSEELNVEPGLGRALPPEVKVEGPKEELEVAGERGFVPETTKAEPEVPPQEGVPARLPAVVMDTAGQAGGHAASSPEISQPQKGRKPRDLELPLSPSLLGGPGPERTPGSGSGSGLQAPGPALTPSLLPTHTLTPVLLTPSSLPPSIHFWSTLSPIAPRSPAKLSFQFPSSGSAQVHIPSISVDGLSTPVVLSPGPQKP
# Summary of the method: as §1
# GABPA = target: T3, GABPA (Homo sapiens, UniProt Q06546 1-454); conditions: protein: recombinant; tags: N-terminal GST; dsDNA, one strand shown
# T3 sequence: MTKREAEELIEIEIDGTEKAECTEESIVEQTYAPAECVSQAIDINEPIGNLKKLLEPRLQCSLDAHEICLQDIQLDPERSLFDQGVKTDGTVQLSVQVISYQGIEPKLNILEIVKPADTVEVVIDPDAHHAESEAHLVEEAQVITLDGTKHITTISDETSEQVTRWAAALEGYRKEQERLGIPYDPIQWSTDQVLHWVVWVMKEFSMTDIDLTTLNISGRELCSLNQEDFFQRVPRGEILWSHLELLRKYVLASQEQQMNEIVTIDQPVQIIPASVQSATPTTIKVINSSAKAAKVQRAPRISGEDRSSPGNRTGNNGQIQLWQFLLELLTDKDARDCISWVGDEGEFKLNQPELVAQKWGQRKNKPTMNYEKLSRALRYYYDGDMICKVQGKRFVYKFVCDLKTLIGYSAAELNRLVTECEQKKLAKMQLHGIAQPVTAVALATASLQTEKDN
# Summary of the method: as §1
# ERG = target: T4, ERG (Homo sapiens, UniProt P11308 1-479); conditions: protein: recombinant; tags: N-terminal GST; dsDNA, one strand shown
# T4 sequence: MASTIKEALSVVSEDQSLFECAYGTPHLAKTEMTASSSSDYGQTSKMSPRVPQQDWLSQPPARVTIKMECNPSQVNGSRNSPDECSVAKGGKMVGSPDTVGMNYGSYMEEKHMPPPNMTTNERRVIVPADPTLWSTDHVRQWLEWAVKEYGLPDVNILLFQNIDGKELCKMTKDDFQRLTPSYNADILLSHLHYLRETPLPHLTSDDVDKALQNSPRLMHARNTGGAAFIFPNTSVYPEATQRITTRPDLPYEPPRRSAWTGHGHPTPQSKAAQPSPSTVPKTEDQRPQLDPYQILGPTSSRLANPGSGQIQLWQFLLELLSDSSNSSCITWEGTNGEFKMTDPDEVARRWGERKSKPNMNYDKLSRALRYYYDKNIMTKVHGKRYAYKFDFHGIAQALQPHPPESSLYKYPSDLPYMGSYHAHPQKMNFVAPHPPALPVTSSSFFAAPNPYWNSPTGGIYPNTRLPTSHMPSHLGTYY
# Summary of the method: as §1
# ELF1 = ELF1 (Homo sapiens, UniProt P32519 1-619); conditions: protein: recombinant; tags: N-terminal GST; dsDNA, one strand shown
# Summary of the method: as §1
# EHF = target: T5, EHF (Homo sapiens, UniProt Q9NZC4 1-300); conditions: protein: recombinant; tags: N-terminal GST; dsDNA, one strand shown
# T5 sequence: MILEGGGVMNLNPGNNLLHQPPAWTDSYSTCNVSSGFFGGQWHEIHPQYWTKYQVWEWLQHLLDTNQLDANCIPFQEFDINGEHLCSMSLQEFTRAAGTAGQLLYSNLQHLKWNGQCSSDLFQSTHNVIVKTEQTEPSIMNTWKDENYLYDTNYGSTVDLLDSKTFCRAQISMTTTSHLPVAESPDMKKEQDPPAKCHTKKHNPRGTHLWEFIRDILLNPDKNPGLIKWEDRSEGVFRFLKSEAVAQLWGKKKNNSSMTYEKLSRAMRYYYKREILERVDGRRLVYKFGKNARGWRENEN
# Summary of the method: as §1
# SPI1 = SPI1 (Homo sapiens, UniProt P17947 1-270); conditions: protein: recombinant; tags: N-terminal GST; dsDNA, one strand shown
# Summary of the method: as §1
# SPIB = SPIB (Homo sapiens, UniProt Q01892 1-262); conditions: protein: recombinant; tags: N-terminal GST; dsDNA, one strand shown
# Summary of the method: as §1
# ELK3 = target: T6, ELK3 (Homo sapiens, UniProt P41970 1-407); conditions: protein: recombinant; tags: N-terminal GST; dsDNA, one strand shown
# T6 sequence: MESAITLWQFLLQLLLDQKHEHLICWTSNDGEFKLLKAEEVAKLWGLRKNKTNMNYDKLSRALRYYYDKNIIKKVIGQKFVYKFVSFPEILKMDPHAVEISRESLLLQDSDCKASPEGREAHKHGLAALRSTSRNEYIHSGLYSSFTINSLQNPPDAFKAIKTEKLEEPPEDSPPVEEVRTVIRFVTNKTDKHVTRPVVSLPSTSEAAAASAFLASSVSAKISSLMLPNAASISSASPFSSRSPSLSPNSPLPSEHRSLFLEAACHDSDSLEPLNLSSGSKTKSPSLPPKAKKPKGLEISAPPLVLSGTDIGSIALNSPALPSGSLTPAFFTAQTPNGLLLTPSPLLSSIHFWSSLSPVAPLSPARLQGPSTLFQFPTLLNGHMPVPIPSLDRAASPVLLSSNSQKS
# Summary of the method: as §1
# FEV = target: T7, FEV (Homo sapiens, UniProt Q99581 1-238); conditions: protein: recombinant; tags: N-terminal GST; dsDNA, one strand shown
# T7 sequence: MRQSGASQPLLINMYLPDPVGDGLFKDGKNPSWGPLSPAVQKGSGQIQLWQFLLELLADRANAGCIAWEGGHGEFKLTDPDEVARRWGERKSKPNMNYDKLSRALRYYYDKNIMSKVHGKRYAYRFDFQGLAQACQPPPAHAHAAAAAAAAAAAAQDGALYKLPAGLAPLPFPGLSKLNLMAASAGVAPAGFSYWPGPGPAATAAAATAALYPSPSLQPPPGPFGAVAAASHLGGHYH
# Summary of the method: as §1
# ETV5 = ETV5 (Homo sapiens, UniProt P41161 1-510); conditions: protein: recombinant; tags: N-terminal GST; dsDNA, one strand shown
# Summary of the method: as §1
# HSF1 = HSF1 (Homo sapiens, UniProt Q00613 1-529); conditions: protein: recombinant; tags: N-terminal GST; chain copies: 3; dsDNA, one strand shown
# Summary of the method: as §1
# SPIC = target: T8, SPIC (Homo sapiens, UniProt Q8N5J4 1-248); conditions: protein: recombinant; tags: N-terminal GST; dsDNA, one strand shown
# T8 sequence: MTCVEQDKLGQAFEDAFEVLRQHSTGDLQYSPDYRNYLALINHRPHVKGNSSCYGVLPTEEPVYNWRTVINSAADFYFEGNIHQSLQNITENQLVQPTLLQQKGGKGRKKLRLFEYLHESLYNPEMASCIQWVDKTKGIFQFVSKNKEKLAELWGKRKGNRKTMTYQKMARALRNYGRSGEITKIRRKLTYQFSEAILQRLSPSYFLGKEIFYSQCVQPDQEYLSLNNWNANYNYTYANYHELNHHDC
# Summary of the method: as §1
# ELF4 = ELF4 (Homo sapiens, UniProt Q99607 1-663); conditions: protein: recombinant; tags: N-terminal GST; dsDNA, one strand shown
# Summary of the method: as §1
# ELK4 = target: T9, ELK4 (Homo sapiens, UniProt P28324-2 1-405); conditions: protein: recombinant; tags: N-terminal GST; dsDNA, one strand shown
# T9 sequence: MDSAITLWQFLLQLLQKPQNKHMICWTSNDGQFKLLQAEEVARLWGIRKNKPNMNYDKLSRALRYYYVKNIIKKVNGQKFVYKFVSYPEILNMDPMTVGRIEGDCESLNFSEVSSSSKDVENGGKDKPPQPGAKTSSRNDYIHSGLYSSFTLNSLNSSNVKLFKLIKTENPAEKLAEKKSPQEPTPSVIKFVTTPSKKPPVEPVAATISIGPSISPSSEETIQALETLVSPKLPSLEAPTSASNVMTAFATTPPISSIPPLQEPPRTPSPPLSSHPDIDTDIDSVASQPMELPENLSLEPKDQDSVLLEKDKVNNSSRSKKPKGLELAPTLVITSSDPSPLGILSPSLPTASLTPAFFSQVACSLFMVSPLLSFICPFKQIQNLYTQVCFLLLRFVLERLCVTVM
# Summary of the method: as §1
# ETV2 = target: T10, ETV2 (Homo sapiens, UniProt O00321 1-342); conditions: protein: recombinant; tags: N-terminal GST; dsDNA, one strand shown
# T10 sequence: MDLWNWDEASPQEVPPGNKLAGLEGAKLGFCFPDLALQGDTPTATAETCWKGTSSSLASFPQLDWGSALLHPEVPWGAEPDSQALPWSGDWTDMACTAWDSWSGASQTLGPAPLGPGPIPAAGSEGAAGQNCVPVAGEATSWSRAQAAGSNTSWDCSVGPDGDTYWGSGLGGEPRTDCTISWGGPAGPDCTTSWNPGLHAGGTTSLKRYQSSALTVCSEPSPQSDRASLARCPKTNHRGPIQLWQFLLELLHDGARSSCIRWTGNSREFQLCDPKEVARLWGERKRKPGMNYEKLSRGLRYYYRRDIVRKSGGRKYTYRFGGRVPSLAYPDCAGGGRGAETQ
# Summary of the method: as §1
# ELF3 = target: T11, ELF3 (Homo sapiens, UniProt P78545 1-371); conditions: protein: recombinant; tags: N-terminal GST; dsDNA, one strand shown
# T11 sequence: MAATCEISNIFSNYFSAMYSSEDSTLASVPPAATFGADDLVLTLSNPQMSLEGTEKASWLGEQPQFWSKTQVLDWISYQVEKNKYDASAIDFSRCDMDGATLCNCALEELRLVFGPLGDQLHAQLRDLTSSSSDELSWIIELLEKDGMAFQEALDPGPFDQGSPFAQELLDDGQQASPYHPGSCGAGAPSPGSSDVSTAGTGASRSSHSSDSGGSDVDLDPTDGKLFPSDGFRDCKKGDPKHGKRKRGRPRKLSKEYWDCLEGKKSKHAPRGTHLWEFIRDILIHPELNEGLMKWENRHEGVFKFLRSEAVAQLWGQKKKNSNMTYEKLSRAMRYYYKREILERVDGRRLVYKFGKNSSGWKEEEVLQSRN
# Summary of the method: as §1
# CRX = CRX (Homo sapiens, UniProt O43186 1-299); conditions: protein: recombinant; tags: N-terminal GST; dsDNA, one strand shown
# Summary of the method: as §1
# ETV1 = ETV1 (Homo sapiens, UniProt P50549 1-477); conditions: protein: recombinant; tags: N-terminal GST; dsDNA, one strand shown
# Summary of the method: as §1
# Sequence of ELF1 (P32519 whole entry): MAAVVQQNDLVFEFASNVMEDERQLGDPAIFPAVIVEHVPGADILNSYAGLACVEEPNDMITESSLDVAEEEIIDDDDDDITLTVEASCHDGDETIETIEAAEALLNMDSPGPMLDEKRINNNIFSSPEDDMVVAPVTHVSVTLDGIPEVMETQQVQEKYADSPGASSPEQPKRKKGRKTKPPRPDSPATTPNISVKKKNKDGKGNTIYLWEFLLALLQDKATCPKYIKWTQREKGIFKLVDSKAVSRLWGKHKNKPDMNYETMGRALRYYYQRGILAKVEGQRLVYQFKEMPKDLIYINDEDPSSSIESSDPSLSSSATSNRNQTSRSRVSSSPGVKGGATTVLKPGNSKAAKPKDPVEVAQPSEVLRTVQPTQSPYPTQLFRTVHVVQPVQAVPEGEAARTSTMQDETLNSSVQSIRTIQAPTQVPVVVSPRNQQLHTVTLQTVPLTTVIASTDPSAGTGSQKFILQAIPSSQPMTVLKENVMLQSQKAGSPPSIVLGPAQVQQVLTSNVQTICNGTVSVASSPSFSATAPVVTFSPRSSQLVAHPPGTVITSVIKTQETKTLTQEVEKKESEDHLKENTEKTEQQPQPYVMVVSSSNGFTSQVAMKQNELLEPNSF
# Sequence of HSF1 (Q00613 whole entry): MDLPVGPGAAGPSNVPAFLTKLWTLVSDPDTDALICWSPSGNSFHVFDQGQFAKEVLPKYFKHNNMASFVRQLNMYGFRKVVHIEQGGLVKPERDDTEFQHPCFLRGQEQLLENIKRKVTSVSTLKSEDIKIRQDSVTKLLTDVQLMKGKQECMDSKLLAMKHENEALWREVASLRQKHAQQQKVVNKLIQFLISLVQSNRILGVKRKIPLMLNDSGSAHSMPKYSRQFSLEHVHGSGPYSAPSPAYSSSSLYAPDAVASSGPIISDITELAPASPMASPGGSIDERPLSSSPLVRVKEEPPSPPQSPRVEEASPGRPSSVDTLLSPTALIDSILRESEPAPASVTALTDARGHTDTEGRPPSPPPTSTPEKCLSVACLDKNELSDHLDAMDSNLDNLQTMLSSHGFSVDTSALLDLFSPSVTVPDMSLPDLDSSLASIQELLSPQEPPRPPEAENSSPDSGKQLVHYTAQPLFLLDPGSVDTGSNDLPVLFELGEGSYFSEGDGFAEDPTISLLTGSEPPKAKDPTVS
# Sequence of CRX (O43186 whole entry): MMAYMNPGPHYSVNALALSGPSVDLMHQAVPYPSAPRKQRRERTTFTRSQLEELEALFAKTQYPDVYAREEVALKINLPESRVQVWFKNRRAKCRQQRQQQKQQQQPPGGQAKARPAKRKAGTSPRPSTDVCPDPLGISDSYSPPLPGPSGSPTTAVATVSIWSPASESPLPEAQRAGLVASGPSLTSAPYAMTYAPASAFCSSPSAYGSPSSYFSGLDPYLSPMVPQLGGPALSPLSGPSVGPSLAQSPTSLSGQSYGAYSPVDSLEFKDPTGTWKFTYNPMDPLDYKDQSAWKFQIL
# Sequence of ELF4 (Q99607 whole entry): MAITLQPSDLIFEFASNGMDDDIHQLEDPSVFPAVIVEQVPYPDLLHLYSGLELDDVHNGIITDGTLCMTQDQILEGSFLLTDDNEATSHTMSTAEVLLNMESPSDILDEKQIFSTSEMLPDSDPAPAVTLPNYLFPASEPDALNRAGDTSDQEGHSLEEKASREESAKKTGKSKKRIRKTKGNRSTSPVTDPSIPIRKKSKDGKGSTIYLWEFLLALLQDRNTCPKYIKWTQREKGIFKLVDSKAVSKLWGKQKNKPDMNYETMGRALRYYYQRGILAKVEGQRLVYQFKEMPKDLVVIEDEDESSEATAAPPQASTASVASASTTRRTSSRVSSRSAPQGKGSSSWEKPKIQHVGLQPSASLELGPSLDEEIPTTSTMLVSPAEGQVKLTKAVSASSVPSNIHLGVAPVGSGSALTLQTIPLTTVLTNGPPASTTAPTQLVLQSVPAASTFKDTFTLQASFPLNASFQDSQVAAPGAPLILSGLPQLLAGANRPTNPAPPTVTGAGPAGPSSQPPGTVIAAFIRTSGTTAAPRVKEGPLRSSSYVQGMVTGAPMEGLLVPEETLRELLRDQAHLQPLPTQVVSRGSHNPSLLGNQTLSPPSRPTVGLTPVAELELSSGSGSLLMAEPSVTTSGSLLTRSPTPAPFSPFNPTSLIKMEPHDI
# Sequence of ETV5 (P41161 whole entry): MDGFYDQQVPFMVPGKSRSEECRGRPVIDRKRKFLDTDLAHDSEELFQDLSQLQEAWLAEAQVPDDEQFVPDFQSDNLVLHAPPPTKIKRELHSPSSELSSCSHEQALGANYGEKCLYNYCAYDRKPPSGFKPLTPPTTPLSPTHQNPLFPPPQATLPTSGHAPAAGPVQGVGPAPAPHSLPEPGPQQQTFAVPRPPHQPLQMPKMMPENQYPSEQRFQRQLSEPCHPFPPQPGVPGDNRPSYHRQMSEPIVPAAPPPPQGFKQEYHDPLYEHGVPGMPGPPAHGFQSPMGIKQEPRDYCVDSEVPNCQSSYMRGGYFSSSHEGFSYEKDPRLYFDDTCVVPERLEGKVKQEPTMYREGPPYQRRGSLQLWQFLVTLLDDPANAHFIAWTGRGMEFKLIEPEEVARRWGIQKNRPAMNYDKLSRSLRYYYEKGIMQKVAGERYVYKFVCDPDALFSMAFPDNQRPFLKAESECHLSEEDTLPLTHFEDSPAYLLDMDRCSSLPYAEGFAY
# Sequence of SPIB (Q01892 whole entry): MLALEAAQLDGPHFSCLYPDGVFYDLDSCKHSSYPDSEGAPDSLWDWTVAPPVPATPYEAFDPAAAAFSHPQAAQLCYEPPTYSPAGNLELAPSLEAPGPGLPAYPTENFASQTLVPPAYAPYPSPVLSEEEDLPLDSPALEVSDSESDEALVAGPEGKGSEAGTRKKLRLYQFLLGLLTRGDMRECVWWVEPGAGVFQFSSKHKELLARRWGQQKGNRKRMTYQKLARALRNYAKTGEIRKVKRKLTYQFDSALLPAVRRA
# Sequence of ETV1 (P50549 whole entry): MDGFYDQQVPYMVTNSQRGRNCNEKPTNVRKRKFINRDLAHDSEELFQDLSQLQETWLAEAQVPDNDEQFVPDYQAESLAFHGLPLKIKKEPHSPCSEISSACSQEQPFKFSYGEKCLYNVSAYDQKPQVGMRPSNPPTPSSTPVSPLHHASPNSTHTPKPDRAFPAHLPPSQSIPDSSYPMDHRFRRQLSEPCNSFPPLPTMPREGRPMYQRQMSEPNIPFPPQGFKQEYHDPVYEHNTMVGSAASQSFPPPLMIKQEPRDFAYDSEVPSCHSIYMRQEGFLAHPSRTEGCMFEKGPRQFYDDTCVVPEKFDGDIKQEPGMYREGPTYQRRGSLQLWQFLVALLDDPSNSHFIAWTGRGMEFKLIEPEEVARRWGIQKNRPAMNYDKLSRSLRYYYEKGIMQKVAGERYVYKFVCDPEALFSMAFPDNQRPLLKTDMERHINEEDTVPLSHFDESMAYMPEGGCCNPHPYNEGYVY
sequence,measurement,setting,value
TTCGCC,binding signal,FLI1,"1.26 fold enrichment (6-mer frequency, TF over GST control)"
same,binding signal,ELK1,"1.28 fold enrichment (6-mer frequency, TF over GST control)"
same,binding signal,GABPA,"1.2 fold enrichment (6-mer frequency, TF over GST control)"
same,binding signal,ERG,"1.15 fold enrichment (6-mer frequency, TF over GST control)"
same,binding signal,ELF1,"1.15 fold enrichment (6-mer frequency, TF over GST control)"
same,binding signal,EHF,"1.11 fold enrichment (6-mer frequency, TF over GST control)"
same,binding signal,SPI1,"1.1 fold enrichment (6-mer frequency, TF over GST control)"
same,binding signal,SPIB,"1.14 fold enrichment (6-mer frequency, TF over GST control)"
same,binding signal,ELK3,"1.08 fold enrichment (6-mer frequency, TF over GST control)"
same,binding signal,FEV,"1.19 fold enrichment (6-mer frequency, TF over GST control)"
same,binding signal,ETV5,"1.13 fold enrichment (6-mer frequency, TF over GST control)"
same,binding signal,HSF1,"1.14 fold enrichment (6-mer frequency, TF over GST control)"
same,binding signal,SPIC,"1.32 fold enrichment (6-mer frequency, TF over GST control)"
same,binding signal,ELF4,"1.05 fold enrichment (6-mer frequency, TF over GST control)"
same,binding signal,ELK4,"1.08 fold enrichment (6-mer frequency, TF over GST control)"
same,binding signal,ETV2,"1.1 fold enrichment (6-mer frequency, TF over GST control)"
same,binding signal,ELF3,"1.08 fold enrichment (6-mer frequency, TF over GST control)"
same,binding signal,CRX,"1 fold enrichment (6-mer frequency, TF over GST control)"
same,binding signal,ETV1,"1.13 fold enrichment (6-mer frequency, TF over GST control)"
